SMILES strings stand for the structures. In all, about 16,000 compounds went through this assay and about 5,100 (32%) were called active. Roughly 25% stayed inconclusive and do not appear here. The list shows a part of the results. A number with no mark means an inactive call. The call rests on the fitted dose curve; in most records, active means well fitted curve in the direction sought with a large enough effect; inconclusive means small, poorly fitted or top-dose-only effect, or effect the other way; inactive means no such curve, though single readings can be large or run the other way.
On the % scale 0 is the no-effect control and ±100 the full control effect.

This test deals with Cytochrome P450 3A4 (Homo sapiens) (UniProt P08684). As to the kind of experiment: Cytochrome panel assay with activity outcomes. The following applies: recombinant CYP, pro-luciferin dealkylation, luminescence, p450-cyp3a4; series mostly up to 57.1 µM.
Cytochrome P450 3A4 (Homo sapiens), sequence (P08684 whole entry, looked up): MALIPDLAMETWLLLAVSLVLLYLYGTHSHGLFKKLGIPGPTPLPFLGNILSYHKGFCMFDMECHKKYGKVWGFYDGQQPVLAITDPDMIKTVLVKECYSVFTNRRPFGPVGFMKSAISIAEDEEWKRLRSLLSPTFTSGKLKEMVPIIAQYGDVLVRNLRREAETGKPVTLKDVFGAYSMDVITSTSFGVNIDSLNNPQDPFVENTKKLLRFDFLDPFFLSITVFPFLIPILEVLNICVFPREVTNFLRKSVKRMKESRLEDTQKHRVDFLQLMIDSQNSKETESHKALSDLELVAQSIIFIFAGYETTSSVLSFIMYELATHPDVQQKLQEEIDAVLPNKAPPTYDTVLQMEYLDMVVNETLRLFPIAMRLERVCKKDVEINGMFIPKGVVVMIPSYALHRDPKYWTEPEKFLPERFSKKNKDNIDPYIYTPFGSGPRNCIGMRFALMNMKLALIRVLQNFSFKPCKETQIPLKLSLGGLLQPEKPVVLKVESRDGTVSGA
For `O=C(O)CCC(=O)N1CCc2cc(S(=O)(=O)NCc3cccs3)ccc21`, the AC50 entry is “inactive”.

As to `Clc1ccc(-n2nnnc2CN2CCOCC2)cc1`, the AC50 result was “inactive”.

As to `Oc1ccc2ccccc2c1CN(Cc1c(O)ccc2ccccc12)C1CCCCC1`, the activity, negative = inhibition is -12% [at 11.4 µM].

Consider `CCOC(=O)N1CCN(C(=O)CNCc2cccs2)CC1`, for which the AC50 entry was “inactive”.

In the case of `O=C(C1CCCN(S(=O)(=O)c2cccc3nsnc23)C1)N1CC=C(c2ccccc2)CC1` (stereo not given), the AC50 is 6.31 µM (active).

Consider `COc1ccc(CN2CN(c3ccc(Cl)cc3)C(=O)N(n3cnnc3)C2)cc1`, for which the AC50 is 14.1 µM (active).

On to `CN(C)C(=O)c1ccc(-c2cncnc2N2CCNCC2)cc1`, for which the AC50 entry is “inactive”.

Take `Cc1ccnc(NS(=O)(=O)c2ccc(NC(=O)C3CCCNC3=O)cc2)n1` (stereo not given): the AC50 result was “inactive”.

`O=C1CCCC=C1[C@@H](O)CCOC(c1ccccc1)(c1ccccc1)c1ccccc1`: the activity, negative = inhibition is -80.3% [at 11.4 µM].

With `Cc1ccccc1CSc1nsc(N)n1`, the AC50 was 25.1 µM (active).

As for `CC(=O)N1CCC2(CCCN(c3ncccn3)C2)CC1`, the AC50 result is “inactive”.

As to `COc1ccc(-c2nc3cnc(N(C)C)nc3n(CCc3ccccc3)c2=O)cc1`, the AC50 entry is “inactive”.

Take `CC(O)(P(=O)(O)O)P(=O)(O)O`: the AC50 result was “inactive”.

Regarding `CCOC(=O)c1oc2ccccc2c1NC(=O)c1ccc2c(c1)OCO2`, the AC50 is 2.24 µM (active).

`CN(C)Cc1ccccc1-c1ccc2ncnc(NC3CCNCC3)c2c1`: the AC50 result is “inactive”.

For `Cc1cccc(CNc2ncnc3ccc(-c4c(C)noc4C)cc23)c1`, the AC50 is 0.794 µM (active).

Turning to `C#CCOCCCC(=O)O`, the activity, negative = inhibition was 0.116% [at 11.4 µM].

Take `O=C(c1cnccn1)N1CCC2(CCCN(c3cccc(-c4ccccc4)c3)C2)CC1`: the concentration at half-maximal activity (AC50) is 2 µM (active).

In the case of `O=C1C(Cc2ccccc2)C(c2ccccc2)N1c1ccccc1` (stereo not given), the AC50 result was “inactive”.

With `CC(=O)OC[C@@H]1O[C@@H](O/N=C2/C[C@@H](O)[C@@H](O)[C@@H]3[C@@H]4C(=O)N(c5cccc(Oc6ccccc6)c5)C(=O)[C@H]4CC[C@@H]23)[C@H](OC(C)=O)[C@H](OC(C)=O)[C@@H]1OC(C)=O`, the activity, negative = inhibition was -35.5% [at 11.4 µM].

Turning to `O=C(N/N=C/C=C/c1ccccc1)c1cc2c(ccc3ccccc32)o1`, the AC50 result is “inactive”.

As for `Cc1ccccc1CNc1ncnc2c1ncn2[C@@H]1O[C@@H](CO)[C@H](O)[C@@H]1O`, the AC50 result is “inactive”.

Regarding `C[N+](C)(N)Cc1csc(-c2ccc(Cl)cc2)n1`, the activity, negative = inhibition was -0.841% [at 11.4 µM].

Regarding `N#CCCn1c(=O)c(-c2cccc(C#N)c2)nc2cnc(Oc3ccccc3)nc21`, the AC50 result was “inactive”.

Regarding `CC(C)[C@H](N)c1nnc(SC/C=C/c2ccccc2)o1`, the concentration at half-maximal activity (AC50) was 1.26 µM (active).

As to `O=c1ccc(Oc2nc(N3CCOCC3)nc(N3CCOCC3)n2)n[nH]1`, the AC50 entry is “inactive”.

As for `O=C(NC(=S)Nc1cccc(Cl)c1N1CCCCC1)c1cccs1`, the activity, negative = inhibition is -1.51% [at 2.29 µM].

Consider `O=C(COC(=O)c1cccnc1)c1ccc(Cl)c(Cl)c1`, for which the AC50 is 0.562 µM (active).

Regarding `O=C(CN(CC1CCCO1)C(=O)CNS(=O)(=O)c1ccc(Cl)cc1)NCCc1ccccc1` (stereo not given), the AC50 is 11.2 µM (active).

For `O=C(NN=C1c2ccccc2-c2ccccc21)c1ccccn1`, the half-maximal activity concentration (AC50) was 14.1 µM (active).

For `CCn1c(=O)cc(OCC(=O)Nc2cccnc2)c2ccccc21`, the AC50 was 7.08 µM (active).

For the compound `COc1ccc(C(=O)N2CCC3(CCN(Cc4ccccc4OC)CC3)CC2)cc1`, the AC50 entry was “inactive”.

On to `COc1ccc(N2CCN(Cc3nc4c(c(=O)n(C)c(=O)n4C)n3CC(C)=O)CC2)cc1`, for which the AC50 entry was “inactive”.

`COc1cccc([C@@H]2Oc3ccc(OC)cc3/C(=N/O[C@@H](C)c3cc(-c4c(C)cc(C)cc4C)no3)[C@@H]2O)c1`: the AC50 is 1.58 µM (active).

On to `CSc1nsc(/C=C/Nc2ccc(Cl)cc2)c1C#N`, for which the AC50 was 8.91 µM (active).

As to `Clc1ccccc1-c1cc(NCCN2CCOCC2)ncn1`, the AC50 entry is “inactive”.

As for `Clc1ccccc1-c1ccc2ncnc(NCCN3CCOCC3)c2c1`, the concentration at half-maximal activity (AC50) was 5.01 µM (active).

Turning to `NCCCc1ccc2oc3ccccc3c2c1`, the activity, negative = inhibition is 0.505% [at 11.4 µM].

Consider `CC(=O)OC[C@@H]1O[C@H](C/C=N\OC[C@@H](O)[C@H]2O[C@H]3OC(C)(C)O[C@H]3[C@@H]2O)C=C[C@@H]1OC(C)=O`, for which the activity, negative = inhibition was -11.1% [at 11.4 µM].

In the case of `CC(C)(Oc1ccc(CCNC(=O)c2ccc(Cl)cc2)cc1)C(=O)O`, the activity, negative = inhibition is -9.06% [at 25.6 µM].

Consider `C[C@H]1CC[C@H]2C(=O)N[C@H](Cc3ccccc3)C(=O)N2[C@@H]1c1ccccc1`, for which the AC50 is 2.51 µM (active).

With `CC(=O)N[C@@H](C(=O)O)C(C)(C)SN=O`, the AC50 entry was “inactive”.

For the compound `CC1=C(\C=C/C(C)=C/C=C\C(C)=C\C(=O)O)C(C)(C)CCC1`, the activity, negative = inhibition is -19.6% [at 25.6 µM].

On to `CC1=CC=CN2CC(O)CN=C12` (stereo not given), for which the AC50 entry is “inactive”.

Take `CCC(C)NS(=O)(=O)c1ccc(NC(=O)CCC2CCCCC2)cc1` (stereo not given): the activity, negative = inhibition is 14.9% [at 2.29 µM].

On to `CSc1nc2ccccc2cc1/C=C(\C#N)c1ccc(Cl)cc1Cl`, for which the activity, negative = inhibition was 25.6% [at 11.4 µM].

On to `CC(=O)c1cccc(NC(=O)/C(=C\c2ccco2)NC(=O)c2cccs2)c1`, for which the AC50 is 20 µM (active).

With `COC(=O)C/C=C\[C@@H](C)[C@@H](/C=N\O[C@@H](C)CN1CCCCc2nc(C)c(C)cc21)NS(=O)(=O)c1ccc(C)cc1`, the AC50 is 3.98 µM (active).

Regarding `O=C(C1CCN(S(=O)(=O)c2cccc3nsnc23)CC1)N1CCCc2ccccc21`, the AC50 is 14.1 µM (active).

For the compound `c1ccc2c(N3CCOCC3)nc(-c3ccoc3)nc2c1`, the AC50 was 6.31 µM (active).

On to `Cc1ccc(CCN2CC(C(=O)NC3CCCC3)CC2=O)cc1` (stereo not given), for which the AC50 is 15.8 µM (active).

In the case of `O=C1CC(N2CCN(CCc3ccccn3)CC2)C(=O)N1c1ccc(Cl)cc1` (stereo not given), the AC50 result is “inactive”.

As to `CN(C)C(=O)c1ccc(-c2nc(NC3CCNCC3)c3ccccc3n2)cc1`, the AC50 entry is “inactive”.

With `CC1(C)CCC(C)(C)c2cc(C(=O)Nc3ccc(C(=O)O)cc3)ccc21`, the AC50 result is “inactive”.

As for `Cc1cc(C)n2nc(SCc3cc(=O)oc4ccc5ccccc5c34)nc2n1`, the AC50 was 2.24 µM (active).

For `CN1CCN(CCCBr)CC1`, the activity, negative = inhibition is 9.1% [at 11.4 µM].

Turning to `C=CCSc1nc(C)cc(/C=C\c2ccccc2)c1C#N`, the AC50 was 4.47 µM (active).

As to `C[n+]1cccc(CNC(=O)/C=N/O)c1`, the AC50 result is “inactive”.

Consider `CCCCCn1c(SCc2ccncc2)nc2cc(C(=O)NCc3ccco3)ccc2c1=O`, for which the AC50 is 0.794 µM (active).

As for `CN(C)C[C@H]1CCC2=C(C1=O)C(c1ccc(Cl)c(Cl)c1)C1=C(CC[C@H](CN(C)C)C1=O)O2`, the AC50 is 0.398 µM (active).

Regarding `COc1ccc(NC(=O)c2ccc(COc3ccccc3)o2)cc1`, the AC50 is 22.4 µM (active).

Take `COc1ccc(CSc2nnnn2C)cc1[N+](=O)[O-]`: the AC50 result is “inactive”.

On to `COc1cccc(-c2nccc(NCc3ccccc3)n2)c1`, for which the AC50 is 3.98 µM (active).

`Cc1ccc(C2=Nc3ccccc3S[C@@H](c3cccc([N+](=O)[O-])c3)C2)cc1`: the AC50 was 3.98 µM (active).

Turning to `COc1ccccc1CN1CCC2(CC1)CCN(C(=O)c1ccco1)CC2`, the AC50 entry is “inactive”.

As to `O=C(O)CP(=O)(O)O`, the AC50 entry is “inactive”.

Turning to `CC(=O)Nc1ccc(NC(=O)C/C(C)=N/NC(=O)C(=O)N2CCCC2)cc1`, the AC50 entry is “inactive”.

Turning to `Cc1ccccc1-c1nccc(-n2ccnc2)n1`, the AC50 is 1 µM (active).

As to `O=C(CSc1nc2ccccc2o1)Nc1ccccc1N1CCCCCC1`, the AC50 is 3.98 µM (active).

Take `CCCCCC1=C2CNC(Cc3ccccc3)(C(=O)OC)C=C2C(C)C1=O` (stereo not given): the AC50 was 15.8 µM (active).

Turning to `CN(C)c1ncc2nc(-c3ccccc3)c(=O)n(C3CC3)c2n1`, the AC50 entry was “inactive”.

With `Cn1cccc1C(=O)N1CCC2(CC1)CN(Cc1ccc(C#N)cc1)C2`, the AC50 entry is “inactive”.

As to `O=C(O)[C@@H](c1ccccc1)[C@@H](C(=O)O)c1ccccc1`, the activity, negative = inhibition was -6.94% [at 11.4 µM].

In the case of `Cc1cc2nc(SCCOC(=O)Nc3ccc(Cl)cc3)nc(C)c2cc1C`, the AC50 entry is “inactive”.

Consider `COc1cccc(/C(O)=C2/C(=O)C(=O)N(c3cc(C)on3)C2c2cccs2)c1` (stereo not given), for which the AC50 was 28.2 µM (active).

For `Cc1ccc(C(OC(=O)c2ccco2)C(=O)NC2CCCCC2)cc1` (stereo not given), the activity, negative = inhibition is -11.1% [at 2.29 µM].

Regarding `Cc1ccc(N=C/C(C(=O)C(F)(F)F)=C(\O)c2cccs2)cc1`, the AC50 is 12.6 µM (active).

With `COCC(=O)N1CCC[C@@]2(CCN(Cc3ccccc3OC)C2)C1`, the AC50 entry is “inactive”.

With `CCS(=O)(=O)c1ccc(C(=O)Nc2ccccc2)c(Cl)c1Cl`, the AC50 was 5.01 µM (active).

With `CCCC[C@@H]1C[C@H]1C(NC(=O)c1ccc(-c2ccccc2)cc1)c1ccc(-c2ccccc2)cc1` (stereo not given in full), the AC50 entry was “inactive”.

For the compound `FC(F)(F)c1cc(-c2ccco2)nc(NCCc2ccccc2)n1`, the activity, negative = inhibition was 0.414% [at 2.29 µM].

In the case of `CCOc1ccc(NC(=O)CN2CCN(S(=O)(=O)c3ccc(Cl)cc3)CC2)cc1`, the AC50 was 14.1 µM (active).

On to `COCCNc1cc(-c2c(C)noc2C)ncn1`, for which the AC50 entry was “inactive”.

In the case of `Cc1ncsc1C(=O)N1N=C2/C(=C/c3ccccc3)CCCC2C1c1ccccc1` (stereo not given), the AC50 is 5.01 µM (active).

Regarding `COc1ccc2c(c1[N+](=O)[O-])CCC/C2=N/OC(=O)c1cccc2ccccc12`, the activity, negative = inhibition was 0.913% [at 2.29 µM].

For the compound `Cc1nnc(C)n1/N=C/c1cccs1`, the AC50 result is “inactive”.

Consider `CCCCN(CC)S(=O)(=O)N1CCC(C(=O)NCCCN2CCOCC2)CC1`, for which the AC50 is 11.2 µM (active).

On to `CS(=O)c1ccccc1-c1nc(-c2cc(C(F)(F)F)cc(C(F)(F)F)c2)no1` (stereo not given), for which the activity, negative = inhibition is 15.3% [at 2.29 µM].

With `COc1ccccc1CNc1nc(-c2ccccc2CN(C)C)nc2ccccc12`, the AC50 is 12.6 µM (active).

In the case of `CCCC[C@H]1C[C@@H]1[C@@H]1N(P(=O)(c2ccccc2)c2ccccc2)C[C@@](O)(c2ccccc2)CC12CC2`, the AC50 is 2 µM (active).

On to `Cc1ccc(CNC(=O)[C@H]2C[C@@H]2[C@H](NP(=O)(c2ccccc2)c2ccccc2)c2ccccc2)c(F)c1F`, for which the half-maximal activity concentration (AC50) is 0.316 µM (active).

`C#CCOC(=O)NC(/C=C/CCCC)c1ccccc1` (stereo not given): the AC50 was 12.6 µM (active).

With `O=C(CCCn1c(=S)[nH]c2ccc(Br)cc2c1=O)N1CCN(c2ccccn2)CC1`, the AC50 was 1.26 µM (active).

As for `CC(=O)N1CCN(S(=O)(=O)c2ccccc2)C1c1ccccc1` (stereo not given), the AC50 was 11.2 µM (active).

Turning to `Cc1ccnc(NS(=O)(=O)c2ccc(N=[N+]=[N-])cc2)n1`, the activity, negative = inhibition was 1.05% [at 11.4 µM].

Source of the values: PubChem BioAssay AID1851 (National Center for Advancing Translational Sciences (NCATS), 2009).
